# Results taken from the supplement of paper PMC8728848.
# About 410 targets per protein were measured; listed, in parts, are those with the strongest signals and a random draw of the rest.
# Assays:
# Assay in all cases: glycan array binding signal (z-score within array); higher = stronger binding
# Conditions in all cases: glycan notation: IUPAC condensed, linker removed
# [1] = tested on: Neu5Ac(a2-6)Gal(b1-4)GlcNAc(b1-2)[Neu5Ac(a2-6)Gal(b1-4)GlcNAc(b1-6)]Man(a1-6)[Neu5Ac(a2-6)Gal(b1-4)GlcNAc(b1-2)Man(a1-3)][GlcNAc(b1-4)]Man(b1-4)GlcNAc(b1-4)GlcNAc
# Summary of the method: (§1)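 The binding signal is a Z-score computed within each array. Data were drawn from 3228 arrays in the Consortium for Functional Glycomics database, restricted to those with a known protein sequence. Scores were averaged over arrays of the same protein sequence at different concentrations or buffers, and over linkers, and negative values can be taken as non-binding.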
# [2] = tested on: Neu5Ac(a2-6)Gal(b1-4)GlcNAc(b1-2)Man(a1-6)[Gal(b1-4)GlcNAc(b1-2)Man(a1-3)]Man(b1-4)GlcNAc(b1-4)GlcNAc
# Summary of the method: as §1
# [3] = tested on: Neu5Ac(a2-6)Gal(b1-4)GlcNAc(b1-3)Gal(b1-4)GlcNAc
# Summary of the method: as §1
# [4] = tested on: Neu5Ac(a2-6)Gal(b1-4)GlcNAc(b1-3)GalNAc
# Summary of the method: as §1
# [5] = tested on: Neu5Ac(a2-6)Gal(b1-4)GlcNAc(b1-3)Gal(b1-3)GlcNAc
# Summary of the method: as §1
# [6] = tested on: Neu5Ac(a2-6)Gal(b1-4)GlcNAc(b1-3)Gal(b1-4)GlcNAc(b1-3)Gal(b1-4)GlcNAc(b1-2)Man(a1-3)[Neu5Ac(a2-6)Gal(b1-4)GlcNAc(b1-3)Gal(b1-4)GlcNAc(b1-3)Gal(b1-4)GlcNAc(b1-2)Man(a1-6)]GalNAc
# Summary of the method: as §1
# [7] = tested on: Neu5Ac(a2-6)Gal(b1-4)GlcNAc(b1-3)Gal(b1-4)[Fuc(a1-3)]GlcNAc(b1-3)Gal(b1-4)[Fuc(a1-3)]GlcNAc
# Summary of the method: as §1
# [8] = tested on: Neu5Ac(a2-6)Gal(b1-4)GlcNAc(b1-2)[Neu5Ac(a2-3)Gal(b1-4)GlcNAc(b1-4)]Man(a1-3)[Neu5Ac(a2-3)Gal(b1-4)GlcNAc(b1-2)Man(a1-6)]Man(b1-4)GlcNAc(b1-4)GlcNAc
# Summary of the method: as §1
# [9] = tested on: Neu5Ac(a2-6)Gal(b1-4)GlcNAc(b1-2)Man(a1-6)Man(b1-4)GlcNAc(b1-4)GlcNAc
# Summary of the method: as §1
# [10] = tested on: Neu5Ac(a2-6)Gal(b1-4)GlcNAc(b1-3)Gal(b1-4)GlcNAc(b1-6)[Gal(b1-3)]GalNAc
# Summary of the method: as §1
substance,measurement,setting,value
AgI/IIC123-GFP (Streptococcus mutans),glycan array binding signal (z-score),[1],3.72
"BambL (Burhholderia ambifaria), Q0B4G1",glycan array binding signal (z-score),[2],-0.317
"SpGH101 (Streptococcus pneumoniae), Q8DR60",glycan array binding signal (z-score),[3],-0.199
same,glycan array binding signal (z-score),[4],2.23
LcI (Legionella pneumophila),glycan array binding signal (z-score),[5],0.02
"SiiE (Salmonella typhimurium), A0A0H3NVH0",glycan array binding signal (z-score),[5],2.56
AgI/II Vhelical-GFP (Streptococcus mutans),glycan array binding signal (z-score),[6],1.12
same,glycan array binding signal (z-score),[7],1.26
"MIC3-MAR1b (Eimeria tenella), B6VCV4",glycan array binding signal (z-score),[8],2.99
Epa22,glycan array binding signal (z-score),[9],0.268
same,glycan array binding signal (z-score),[6],3.15
same,glycan array binding signal (z-score),[10],0.044
